# Laboratory results as given in PubChem BioAssay (NCATS).
# The source made the active and inactive calls. Calls follow the shape of the full dose curve.
# Experiment: Cell Proliferation Assay Versus the ED40515 IL2 Independent ATL cell lines (AID 1053194)
# Conditions: ED40515 IL2-independent ATL cells
# Text: Adult T-cell leukemia (ATL) develops in individuals infected with human T-cell lymphotropic virus-1 (HTLV-1). Clinically, ATL is subclassified into four subtypes: smoldering, chronic, lymphomatous, and acute. Two autocrine loops (IL-2/IL-2Ralpha and IL-15/IL-15Ralpha) and one paracrine stimulation loop that involves IL-9 expression by ATL cells and IL-9Ralpha expression on monocytes are required to maintain viability and proliferation in the smoldering and chronic forms of the disease. These assays examined the differential response profiles for the MIPE library of approved and investigational drugs versus an IL2 dependent and independent matched ATL cell line, with the current submission examining the differential response profiles for drugs on an IL2 independent matched ATL cell line
# Plate log growing ED40515 -IL2 cells: 1000cells/ well in 5uL phenol red free RPMI +5% FBS +1x p/s, Glutamine using 1536 well white griener tissue culture plates and multidrop cassette acoustic dispensing Columns 1 and 3 DMSO Columns 2 and 4, 9.2 uM Bortezomib Incubate 48 hours for celltiter glo 37C with 5%CO2 and 95% humidity with low evaporation lids Dispense 3 uL per well of cell titer glo with multidrop Incubate for 15 minutes at RT Read on VL/2 using Luminesence Wheel (Filter A)
row,Compound,Potency
1,COc1ccc(-c2c(-c3ccc(O)cc3O)n[nH]c2C)cc1,23.5 µM (active)
2,COCCNCCCn1c(C(=O)CF)c(-c2ccc(C)cc2)c2c(N)ncnc21,9.35 µM (active)
3,Cc1c(C)c2c(c(C)c1O)CCC(C)(COc1ccc(CC3SC(=O)NC3=O)cc1)O2 (stereo not given),37.2 µM (active)
4,CN(C)C(=O)c1ccc(S(=O)(=O)c2ccc(NC(=O)[C@@](C)(O)C(F)(F)F)c(Cl)c2)cc1,9.35 µM (active)
5,CCn1c(-c2nonc2N)nc2c(C#CC(C)(C)O)ncc(OC[C@H]3CCCNC3)c21,33.2 µM (active)
6,CCOc1cc(C=C2C(=O)N(c3ccccc3)N=C2C)cc(Cl)c1OCC(=O)OC,29.6 µM (active)
7,COc1ccc2nc(S(=O)Cc3ncc(C)c(OC)c3C)[nH]c2c1 (stereo not given),1.05 µM (active)
8,Cc1ccc2c(c1)C(=O)[C@@]1(O)CCN(c3ccccc3)C1=N2,13.2 µM (active)
9,CNC(=O)c1ccc(N2C(=S)N(c3ccc(C#N)c(C(F)(F)F)c3)C(=O)C2(C)C)cc1F,23.5 µM (active)
10,CCN(CC)CCCC(C)Nc1nc(C)cc(Nc2ccc3nc(C)cc(N)c3c2)n1 (stereo not given),26.4 µM (active)
11,Cc1oncc1C(=O)Nc1ccc(C(F)(F)F)cc1,14.8 µM (active)
12,C[C@]12CC[C@H](O)CC1=CC[C@@H]1[C@H]2CC[C@]2(C)C(c3cccnc3)=CC[C@H]12,26.4 µM (active)
13,CC(C)(C)OC(=O)CN(Cc1ccc(Cl)cc1)Cc1ccc([N+](=O)[O-])s1,29.6 µM (active)
14,Cc1cccc(-c2nn(C(=S)Nc3ccccc3)cc2-c2ccnc3ccccc23)n1,26.4 µM (active)
15,CC1(C)Cc2c(-c3ccccc3)c(-c3ccc(Cl)cc3)c(CC(=O)O)n2C1,11.8 µM (active)
16,Cc1csc(NC(=O)c2sc3nc4c(c(C(F)(F)F)c3c2N)CCC4)n1,26.4 µM (active)
17,CCN(CCCO)CCCOc1ccc2c(Nc3cc(CC(=O)Nc4cccc(F)c4)[nH]n3)ncnc2c1,26.4 µM (active)
18,COc1ccc(-c2ccc3c(N4CCOCC4)nc(N4C[C@@H](C)O[C@@H](C)C4)nc3n2)cc1CO,0.59 µM (active)
19,CCCCCCCc1ccc(CCc2cccc(O)c2C(=O)O)cc1,16.6 µM (active)
20,O=c1ncn2nc(Sc3ccc(F)cc3F)ccc2c1-c1c(Cl)cccc1Cl,26.4 µM (active)

row,Compound,Potency
1,O=C1CCCC2=C1C(c1[nH]ncc1Cl)N=C(Nc1nc3ccccc3o1)N2 (stereo not given),16.6 µM (active)
2,Cc1cc2c(F)c(Oc3ncnn4cc(OC[C@@H](C)O)c(C)c34)ccc2[nH]1,1.05 µM (active)
3,CC(C)c1onc(-c2c(Cl)cccc2Cl)c1COc1ccc(/C=C/c2cccc(C(=O)O)c2)c(Cl)c1,33.2 µM (active)
4,S=C(NCc1ccc2c(c1)OCO2)N1CCN(c2ncnc3c2oc2ccccc23)CC1,3.32 µM (active)
5,Cc1ccccc1C(C(=O)NC1CCCC1)N(C(=O)Cn1cnc2ccccc21)c1cccc(F)c1 (stereo not given),20.9 µM (active)
6,O=C(O)c1ccc(-c2c[nH]c3ccc(-c4ccccc4)cc23)cc1C1CCCC1,2.35 µM (active)
7,CC(C)(N)C(=O)N[C@H](COCc1ccccc1)C(=O)N1CCC2(CC1)CN(S(C)(=O)=O)c1ccccc12,7.43 µM (active)
8,C[C@]1(c2nc3c(C(N)=O)cccc3[nH]2)CCCN1,16.6 µM (active)
9,COc1cc(Oc2ccnc3cc(OC)c(OC)cc23)ccc1NC(=O)NC(C)c1nccs1 (stereo not given),9.35 µM (active)
10,CCCn1c(=O)c2[nH]c(C34CC5CC3C[C@@H](C5)C4)nc2n(CCC)c1=O,18.7 µM (active)
11,CCc1cc(Nc2nccc(-c3c(-c4ccc(OC)c(C(=O)Nc5c(F)cccc5F)c4)nc4ccccn34)n2)c(OC)cc1N1CCC(N2CCN(S(C)(=O)=O)CC2)CC1,4.69 µM (active)
12,CC(=O)NC(C)c1ccc(Oc2ccc(OC(C)C)cc2)cc1 (stereo not given),10.5 µM (active)
13,Cc1ccc(-n2nc(C(C)(C)C)cc2NC(=O)Nc2ccc(OCCN3CCOCC3)c3ccccc23)cc1,26.4 µM (active)
14,Cc1ccnc(NS(=O)(=O)c2ccc(NC(=O)Nc3ccc(S(=O)(=O)Nc4nccc(C)n4)cc3)cc2)n1,6.62 µM (active)
15,COc1ccccc1-c1cccc(-c2c(O)c3cc(C#N)c(Cl)cc3[nH]c2=O)c1,16.6 µM (active)
16,Cc1cnc(Nc2ccc(OCCN3CCCC3)cc2)nc1Nc1cccc(S(=O)(=O)NC(C)(C)C)c1,33.2 µM (active)
17,CCOc1cc(N2CCC(O)CC2)ccc1Nc1ncc2c(n1)N(C)c1ccccc1C(=O)N2C,5.26 µM (active)
18,CC(C)C[C@H](NC(=O)[C@@H](O)[C@H](N)Cc1ccccc1)C(=O)O,6.62 µM (active)
19,CNC(=O)c1ccc(C)c(-n2c(C)cc(OCc3ccc(F)cc3F)c(Br)c2=O)c1,26.4 µM (active)
20,Cc1cc([C@@H](C)Nc2ccccc2C(=O)O)c2nc(N3CCOCC3)cc(=O)n2c1,20.9 µM (active)
